Screening results as filed in PubChem BioAssay.
AGP1 TOR yeast – alters AGP1-GFP fluorescence in TOR pathway yeast screen; GFP response vs DMSO, % at 10 µM; actives 0.02% (n = 320,000); S. cerevisiae AGP1-GFP multiplex flow cytometry, 3 h; GFP as percent of DMSO wells;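 active means GFP response relative to DMSO above a set limit, near screen average plus 3 SD, cut at about 150% in these data; inconclusive means fewer than 70 cells counted for the yeast strain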;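 further: median GFP channel fluorescence of the gated AGP1 strain per well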
RPL19A-GFP yeast – modulators of TOR pathway RPL19A-GFP in S. cerevisiae. S. cerevisiae RPL19A-GFP strain, flow cytometry, 3 h; stronger effect = lower value. percent response vs DMSO, % at 10 µM. actives 0.3% (n = 330,000). AID 2025;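 active means percent response vs DMSO below 50%; inconclusive means fewer than 70 events counted for the yeast strain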;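 further: median channel GFP fluorescence of the barcoded RPL19A-GFP strain; ratio of sample median GFP to plate DMSO average so 100% = DMSO; lower means less RPL19A-GFP as with rapamycin TOR inhibition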
MEP2 TOR yeast – alters MEP2-GFP fluorescence in TOR pathway yeast screen. S. cerevisiae MEP2-GFP strain, flow cytometry GFP, 3 h; 100% = DMSO control level. GFP response vs DMSO, % at 10 µM. actives 0.51% (n = 330,000);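 active means GFP response versus DMSO above a set limit, roughly screen mean plus 3 SD, cut at about 180% in these data; inconclusive means fewer than 70 cells counted for a yeast strain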;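 further: median GFP fluorescence of the barcode-gated MEP2-GFP cells per well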
LAP4-GFP MLPCN – modulators of TOR pathway LAP4-GFP in S. cerevisiae. GFP response vs DMSO, % at 10 µM. S. cerevisiae LAP4-GFP multiplex, flow cytometry GFP, 3 h; median GFP as percent of DMSO wells. actives 0.34% (n = 320,000);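 active means GFP response vs DMSO above a set limit, about the screen mean plus 3 SD, cut at about 150% in these data; inconclusive means under 70 cell events counted for the yeast strain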
CIT2 TOR yeast – yeast TOR pathway CIT2-GFP modulation; S. cerevisiae CIT2-GFP strain, flow cytometry, 3 h; 100 means same as DMSO wells; GFP response vs DMSO, % at 10 µM; actives 0.065% (n = 320,000);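 active means GFP response relative to DMSO above a set limit, near the screen mean plus 3 SD, cut at about 150% in these data; inconclusive means Fewer than 70 cells measured for a yeast strain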;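 further: ratio of well median GFP fluorescence to mean of DMSO wells on the plate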
Starred values were filed as active, the others as inactive; [ ] = remark or other dose. Most compounds without a hit are left out; they make up all but 0.93% or so of the library.

`CC(=O)Nc1sc2c(c1C#N)CCN(Cc1ccccc1)C2` gave AGP1 TOR yeast 99.9, RPL19A-GFP yeast 95.0, MEP2 TOR yeast 94.2, LAP4-GFP MLPCN 102.7 and CIT2 TOR yeast 110.3.
`CC1=C(C(=O)NCc2ccccc2)C(c2cccnc2)n2ncnc2N1` (stereo not given) gave AGP1 TOR yeast 86.4, RPL19A-GFP yeast 86.5, MEP2 TOR yeast 89.5, LAP4-GFP MLPCN 89.7 and CIT2 TOR yeast 88.1.
`O=S(=O)(/N=C(/c1ccc(Cl)cc1)N1CCOCC1)c1ccc(Cl)cc1` gave AGP1 TOR yeast inconclusive, MEP2 TOR yeast 278.6*[may fluoresce violet], LAP4-GFP MLPCN 83.5 and CIT2 TOR yeast inconclusive.
`Cc1ccccc1OCc1nnc(SCCN2CCCC2)n1-c1ccccc1` gave AGP1 TOR yeast inconclusive, RPL19A-GFP yeast 30.2*[may fluoresce violet], MEP2 TOR yeast 103.4, LAP4-GFP MLPCN 167.8*[may fluoresce violet] and CIT2 TOR yeast inconclusive.
For CCn1c(-c2cc(-c3ccc(C)c(C)c3)nc3ccccc23)n[nH]c1=S the results were AGP1 TOR yeast 104.4, RPL19A-GFP yeast 97.3, MEP2 TOR yeast 93.6, LAP4-GFP MLPCN 113.7 and CIT2 TOR yeast 90.3.
`CCNC(=S)N(CCCO)Cc1cc2cc3c(cc2[nH]c1=O)OCCO3` gave AGP1 TOR yeast 99.8, RPL19A-GFP yeast 97.0, MEP2 TOR yeast 99.1, LAP4-GFP MLPCN 91.3 and CIT2 TOR yeast 101.7.
For O=C(CSc1ccsc1[N+](=O)[O-])NCc1ccccc1 the results were AGP1 TOR yeast 99.4, RPL19A-GFP yeast 100.4, MEP2 TOR yeast 94.9, LAP4-GFP MLPCN 100.0 and CIT2 TOR yeast 93.3.
`COc1cccc(NC(=O)CN(C)C(=O)C(CCSC)NC(=O)c2ccco2)c1` (stereo not given) gave AGP1 TOR yeast 102.3, RPL19A-GFP yeast 100.5, MEP2 TOR yeast 101.7, LAP4-GFP MLPCN 99.9 and CIT2 TOR yeast 103.5.
`CCC1C(=O)Nc2ccccc2N1C(=O)COc1ccccc1` (stereo not given) gave AGP1 TOR yeast 115.7, RPL19A-GFP yeast 93.6, MEP2 TOR yeast 105.7, LAP4-GFP MLPCN 104.1 and CIT2 TOR yeast 155.6*[may fluoresce green].
Screening O=C(C1=C(O)C(=O)N(CCN2CCOCC2)C1c1ccc(F)cc1)c1cc2ccccc2o1 (stereo not given) returned AGP1 TOR yeast inconclusive, RPL19A-GFP yeast 16.2*[may fluoresce violet], MEP2 TOR yeast 158.1, LAP4-GFP MLPCN 69.9 and CIT2 TOR yeast inconclusive.
Screening Cc1[nH]c2ccccc2c1/C=N/NC(=O)c1cc(-c2ccccc2)n[nH]1 returned AGP1 TOR yeast inconclusive, RPL19A-GFP yeast 45.7*[may fluoresce violet], MEP2 TOR yeast 173.8, LAP4-GFP MLPCN 76.7 and CIT2 TOR yeast inconclusive.
CC(=O)NCCNC(=O)c1cccc(NS(=O)(=O)c2ccc3c(c2)OCCO3)c1 was read as AGP1 TOR yeast 100.7, RPL19A-GFP yeast 97.6, MEP2 TOR yeast 95.0, LAP4-GFP MLPCN 101.1 and CIT2 TOR yeast 109.4.
COc1ccc(OCC(O)CNC(=O)/C=C/c2cccc([N+](=O)[O-])c2)cc1 (stereo not given) was read as AGP1 TOR yeast 23.2, RPL19A-GFP yeast 86.9, MEP2 TOR yeast 176.8*, LAP4-GFP MLPCN 96.8 and CIT2 TOR yeast 104.0.
Screening N#Cc1c(NC(=O)/C=C/C(=O)O)sc2c1CCN(Cc1ccccc1)C2 returned AGP1 TOR yeast inconclusive, RPL19A-GFP yeast 22.6*[may fluoresce violet], MEP2 TOR yeast 367.3*[may fluoresce violet], LAP4-GFP MLPCN 71.8 and CIT2 TOR yeast inconclusive.
CCCCn1c(=O)c2ccccc2n2c(=S)[nH]nc12 was read as AGP1 TOR yeast inconclusive, RPL19A-GFP yeast 42.6*[may fluoresce violet], MEP2 TOR yeast 235.8*[may fluoresce violet], LAP4-GFP MLPCN 100.4 and CIT2 TOR yeast inconclusive.
Screening O=S(=O)(/N=C(/Nc1ccc(F)cc1F)c1ccc(Cl)cc1)c1ccccc1 returned RPL19A-GFP yeast 83.0, MEP2 TOR yeast 175.1*, LAP4-GFP MLPCN 138.6 and CIT2 TOR yeast 126.0.
COc1ccc(OC)c(S(=O)(=O)N2CCN(c3ccccc3)CC2)c1 was read as AGP1 TOR yeast 100.4, RPL19A-GFP yeast 98.5, MEP2 TOR yeast 102.1, LAP4-GFP MLPCN 100.7 and CIT2 TOR yeast 103.2.
For COc1ccc2nc(NC(=O)CSc3nc4ccccc4o3)sc2c1 the results were AGP1 TOR yeast 100.2, RPL19A-GFP yeast 99.3, MEP2 TOR yeast 100.2, LAP4-GFP MLPCN 106.5 and CIT2 TOR yeast 102.1.
CC(=O)Oc1ccc(-c2nc(-c3cccnc3)no2)cc1 was read as AGP1 TOR yeast 21.4, RPL19A-GFP yeast 72.2, MEP2 TOR yeast 226.6*[may fluoresce violet], LAP4-GFP MLPCN 85.9 and CIT2 TOR yeast inconclusive.
For COc1cccc(NC(=O)Nc2ccc3c(c2)nnn3C)c1 the results were AGP1 TOR yeast 24.5, RPL19A-GFP yeast 60.5, MEP2 TOR yeast 184.3*, LAP4-GFP MLPCN 88.5 and CIT2 TOR yeast 97.8.
Screening Cc1cc(-c2cc(C(=O)NC3CCCC3)on2)nc(NC2CCCC2)n1 returned AGP1 TOR yeast 82.3, RPL19A-GFP yeast 91.7, MEP2 TOR yeast 85.5, LAP4-GFP MLPCN 134.9 and CIT2 TOR yeast 85.7.
Screening Cc1ccc(S(=O)(=O)N2[C@@H](c3ccc(Br)cc3)C(C(=O)O)=CC[C@H]2c2cccs2)cc1 returned AGP1 TOR yeast 89.5, RPL19A-GFP yeast 89.6, MEP2 TOR yeast 93.6, LAP4-GFP MLPCN 102.0 and CIT2 TOR yeast 72.2.
For O=C1c2cccc3c(N4CCCCC4)ccc(c23)C(=O)N1c1ccccn1 the results were AGP1 TOR yeast 96.1, RPL19A-GFP yeast 102.0, MEP2 TOR yeast 107.5, LAP4-GFP MLPCN 104.5 and CIT2 TOR yeast 101.2.
CCC(=O)OC1(C)C(=O)C2=COC(c3ccc(OC)cc3)=CC2=C(Br)C1=O (stereo not given) was read as AGP1 TOR yeast 44.8, RPL19A-GFP yeast 83.9, MEP2 TOR yeast 88.8, LAP4-GFP MLPCN 137.1 and CIT2 TOR yeast 56.9.
Screening O=C(Nc1nc(-c2ccccn2)cs1)c1ccc(-c2ccccc2F)o1 returned AGP1 TOR yeast 24.1, RPL19A-GFP yeast 54.6, MEP2 TOR yeast 173.0, LAP4-GFP MLPCN 169.6*[may fluoresce violet] and CIT2 TOR yeast inconclusive.
NC(=O)c1ccccc1OCC(=O)c1ccc(Cl)cc1 was read as AGP1 TOR yeast 122.7, RPL19A-GFP yeast 102.2, MEP2 TOR yeast 194.6*, LAP4-GFP MLPCN 122.1 and CIT2 TOR yeast 124.2.
Screening COc1ccc(C(c2nnnn2CC2CCCO2)N2CCN(c3ccccc3)CC2)cc1 (stereo not given) returned AGP1 TOR yeast 30.5, MEP2 TOR yeast 241.7*[may fluoresce violet], LAP4-GFP MLPCN 92.8 and CIT2 TOR yeast inconclusive.
O=C(Nc1cccnc1)c1ccc(-c2ccc(Cl)cc2)o1 was read as AGP1 TOR yeast 74.4, RPL19A-GFP yeast 83.6, MEP2 TOR yeast 87.7, LAP4-GFP MLPCN 245.2* and CIT2 TOR yeast 65.7.
Screening COc1cc(NS(=O)(=O)c2ccc(C)cc2C)cc(OC)c1OC returned AGP1 TOR yeast inconclusive, RPL19A-GFP yeast 48.5*[may fluoresce violet], MEP2 TOR yeast 483.8*[may fluoresce violet], LAP4-GFP MLPCN 89.0 and CIT2 TOR yeast inconclusive.
For CCC12CC3CC(C1)CC(C(=O)O)(C3)C2 the results were AGP1 TOR yeast 15.4, RPL19A-GFP yeast 56.4, MEP2 TOR yeast 182.6*[may fluoresce violet], LAP4-GFP MLPCN 100.8 and CIT2 TOR yeast inconclusive.
